In PubChem BioAssay (NCI):
About 83,000 compounds went through this panel and 20% of them were active in at least one assay; those are over-represented in the sample as a whole.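 48-hour exposure, single concentration, 96-well plates; percent growth endpoint where 0 means no net growth. Active: below 10.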 A number with no mark means an inactive call. Activity calls are given as the source filed them.

Columns and labels:
Assay in all cases: NCI-60 one-dose screen, 48 h (100 = growth as untreated, 0 = no growth, -100 = all killed)
Conditions in all cases: 10 µM unless noted
DU-145 prostate = system: DU-145 prostate
K-562 leukemia = system: K-562 leukemia
MALME-3M melanoma = system: MALME-3M melanoma
MDA-MB-231 breast = system: MDA-MB-231 breast
RXF 393 renal = system: RXF 393 renal
SF-268 CNS = system: SF-268 CNS
SF-539 CNS = system: SF-539 CNS
UACC-257 melanoma = system: UACC-257 melanoma
M14 melanoma = system: M14 melanoma
HCT-15 colon = system: HCT-15 colon
HT29 colon = system: HT29 colon
SNB-75 CNS = system: SNB-75 CNS
SNB-19 CNS = system: SNB-19 CNS
U251 CNS = system: U251 CNS
PC-3 prostate = system: PC-3 prostate
SK-MEL-5 melanoma = system: SK-MEL-5 melanoma
UACC-62 melanoma = system: UACC-62 melanoma
LOX IMVI melanoma = system: LOX IMVI melanoma
SK-MEL-28 melanoma = system: SK-MEL-28 melanoma

| SMILES | growth (DU-145 prostate) | growth (K-562 leukemia) | growth (MALME-3M melanoma) | growth (MDA-MB-231 breast) | growth (RXF 393 renal) | growth (SF-268 CNS) | growth (SF-539 CNS) | growth (UACC-257 melanoma) | growth (M14 melanoma) | growth (HCT-15 colon) | growth (HT29 colon) | growth (SNB-75 CNS) | growth (SNB-19 CNS) | growth (U251 CNS) | growth (PC-3 prostate) | growth (SK-MEL-5 melanoma) | growth (UACC-62 melanoma) | growth (LOX IMVI melanoma) | growth (SK-MEL-28 melanoma) |
| --- | --- | --- | --- | --- | --- | --- | --- | --- | --- | --- | --- | --- | --- | --- | --- | --- | --- | --- | --- |
| COc1ccc(-n2nc(C(=O)NCC(=O)Nc3nc4cc(OC)ccc4s3)c3ccccc3c2=O)cc1 | -28.9% (active) | 73.9% | -13.8% (active) | -13.6% (active) | -38.1% (active) | -13.6% (active) | -93% (active) | -4.82% (active) | 44.3% | 64.7% | -24.4% (active) | -65.9% (active) | 0.597% (active) | -39.8% (active) | 3.92% (active) | 48.9% | 31.2% | -32.4% (active) | 21.1% |
| COc1cccc(/C=N/N=C(N)N)c1 | 102% | 94.5% | 111% | 91.4% | 106% | 101% | 84.5% | 97.1% | 93.8% | 100% | 100% | 89.9% | 101% | 103% | 97.2% | 98.1% | 81.8% | 106% | 106% |
| CN(C)c1ccc(N2Cc3ccccc3OC3=C2C(=O)c2c(O)ccc(O)c2C3=O)cn1 | -97.3% (active) | -20.8% (active) | -76.9% (active) | -93.6% (active) | -87% (active) | -32.5% (active) | -63% (active) | -89.9% (active) | -88.6% (active) | -64.4% (active) | -50.8% (active) | 0.378% (active) | 6.23% (active) | -15.7% (active) | -4.29% (active) | -81.3% (active) | -87.4% (active) | -68.1% (active) | -82.8% (active) |
| N=C(N)c1ccc(-c2ccc(-c3cc(Cl)cc(Cl)c3)o2)nc1 | -91.9% (active) | -65.6% (active) | -58.9% (active) | -77.3% (active) | 67% | -67.1% (active) | -90.9% (active) | -81.1% (active) | -76.4% (active) | -67.1% (active) | -81.7% (active) | -90.7% (active) | -75.6% (active) | -88.3% (active) | -29.7% (active) | 34.7% | -86.2% (active) | -86.7% (active) | -79.2% (active) |
| CSC1=NC(=Nc2c(C)cccc2C)C2(CCC(C(C)(C)C)CC2)N1c1ccc(Cl)cc1 (centres undefined) | 40.3% | 17.7% | 38.5% | 61.8% | 38% | 42.8% | 46.5% | 54.1% | 49.5% | 31.9% | 25.5% | 74.8% | 75.3% | 30.6% | 47.9% | 47.6% | 73.8% | 20.8% | 79.5% |
| CC(C)N=C1CCCC1C(=S)SSC(=S)C1CCCC1=NC(C)C (centres undefined) | 64.9% | 34.9% | 53.8% | 76.9% | 78.3% | 68.6% | 83.4% | 69.7% | 64.4% | 54.6% | 79.1% | 74.3% | 83.5% | 50.3% | 47.4% | 81.6% | 75% | 50.9% | 81% |
| O=C(CS)OCC(COC(=O)CS)(COC(=O)CS)COC(=O)CS | 95.3% | 34.3% | 89.6% | 104% | 98.8% | 82.7% | 98.4% | 59.3% | 18.1% | 85% | 98.9% | 74.5% | 119% | 103% | 83.4% | 102% | 67.9% | 70.5% | 90.1% |
| C=CCn1c(SCC(=O)Nc2ccc(C(=O)/C=C/c3ccccc3)cc2)nnc1-c1ccc(OC)c(OC)c1 | 89.6% | 47.5% | 105% | 77.1% | 85.7% | 86% | 92.1% | 79.9% | 73.6% | 64.2% | 80.1% | 79.1% | 76.4% | 72.7% | 67.8% | 61.3% | 72.1% | 84.9% | 97.6% |
| COc1cc(C2Nc3ccccc3S2)cc(CN2CCOCC2)c1O (centres undefined) | 101% | 46.9% | 66.7% | 63.6% | 78.5% | 91.1% | 82.3% | 78.2% | 55.5% | 52.3% | 93.4% | 46% | 75.9% | 86.7% | 82.1% | 50.6% | 57.3% | 78.2% | 68.6% |
| CN(CCO)c1ccc(N2Cc3ccccc3OC3=C2C(=O)c2c(O)ccc(O)c2C3=O)cn1 | -98.8% (active) | -1.58% (active) | -86.1% (active) | -90.2% (active) | -96.6% (active) | -59.7% (active) | -68.9% (active) | -91.6% (active) | -89% (active) | -83.6% (active) | -49% (active) | -13.7% (active) | 6.43% (active) | -24.8% (active) | -14.8% (active) | -94.9% (active) | -88.3% (active) | -86.6% (active) | -83.4% (active) |
| COc1ccc(-c2nc(-c3cc(OC)cc(OC)c3)[nH]c2-c2ccc(OC)cc2)cc1 | 78.5% | 16.3% | 70.9% | 58.7% | 54.5% | 88.6% | 80.5% | 62.9% | 49.7% | 45.3% | 17.3% | 86.1% | 61.2% | 45.6% | 27.5% | 14.9% | 37% | 61.3% | 67.4% |
| COc1ccc(-c2nnc(SCC(=O)Nc3ccc(C(=O)/C=C/c4ccc(Cl)cc4)cc3)n2-c2ccccc2)cc1 | 101% | 96.7% | 112% | 79.6% | 106% | 91% | 101% | 115% | 85.9% | 94.7% | 99.2% | 86.5% | 99.6% | 85.8% | 87.9% | 92.1% | 83.7% | 103% | 101% |
| C#CC[C@@H]1C[C@]2(C)[C@H]3CC=C4[C@H]5[C@@H](C)[C@H](C)CC[C@]5(C(=O)NCCCN5CCN(CCCN)CC5)CC[C@@]4(C)[C@]3(C)CC[C@H]2C(C)(C)[C@H]1OC(C)=O | 0.421% (active) | -23.3% (active) | -81% (active) | -70.4% (active) | -82.1% (active) | 85% | -94% (active) | -32.1% (active) | -69.2% (active) | -83.7% (active) | -72.8% (active) | -61.5% (active) | -46.1% (active) | -75.8% (active) | 15% | -7.08% (active) | -68.1% (active) | -83.2% (active) | -84.6% (active) |
| O=C(Nc1ccc(OS(=O)(=O)c2ccc(F)cc2)cc1)C12CC3CC(CC(C3)C1)C2 | 87.1% | 27.5% | 99.7% | 59.2% | 58.6% | 78.4% | 61% | 65.3% | 58.8% | 42.3% | 7.52% (active) | 101% | 77.9% | 84% | 38% | 28.3% | 68% | 61.6% | 79.7% |
| CCCCN(CCCC)CCC(O)c1cc2ccc(C(F)(F)F)cc2c2cc(C(F)(F)F)ccc12 (centres undefined) | 55.3% | 5.28% (active) | 47.8% | 33.2% | 7.74% (active) | 63.3% | 48.7% | 41.6% | 18.8% | 27.3% | 8.42% (active) | 60.9% | 72.6% | 45.2% | 35.6% | 38.9% | 40.8% | -58.4% (active) | 77.2% |
| CN1CCN(Cc2ccc(NC(=O)c3cncc(C#Cc4ncc5ccccn45)c3)cc2C(F)(F)F)CC1 | -4.29% (active) | 3.35% (active) | -21.4% (active) | 15.4% | -10.1% (active) | 15.4% | -79.6% (active) | 7.63% (active) | 5.5% (active) | 19.2% | 5.13% (active) | 34.3% | 39% | -27.7% (active) | 21.9% | 52.3% | 51.7% | 25.7% | 8.57% (active) |
